44 compounds from PMC4336329 (PLoS ONE, 2015) can be followed below.

Hit rate of the full screen: of about 310,000 compounds, about 14,000 (4.5%) showed an effect of 50% or more. The effect is printed as a negative number. The full list was thinned out, with strong results kept by preference.
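Note: peak tail current of the secondary pulse compared with the same well before compound.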

Sequence of human ether-à-go-go-related gene (hERG) potassium channel (Q12809 whole entry, looked up): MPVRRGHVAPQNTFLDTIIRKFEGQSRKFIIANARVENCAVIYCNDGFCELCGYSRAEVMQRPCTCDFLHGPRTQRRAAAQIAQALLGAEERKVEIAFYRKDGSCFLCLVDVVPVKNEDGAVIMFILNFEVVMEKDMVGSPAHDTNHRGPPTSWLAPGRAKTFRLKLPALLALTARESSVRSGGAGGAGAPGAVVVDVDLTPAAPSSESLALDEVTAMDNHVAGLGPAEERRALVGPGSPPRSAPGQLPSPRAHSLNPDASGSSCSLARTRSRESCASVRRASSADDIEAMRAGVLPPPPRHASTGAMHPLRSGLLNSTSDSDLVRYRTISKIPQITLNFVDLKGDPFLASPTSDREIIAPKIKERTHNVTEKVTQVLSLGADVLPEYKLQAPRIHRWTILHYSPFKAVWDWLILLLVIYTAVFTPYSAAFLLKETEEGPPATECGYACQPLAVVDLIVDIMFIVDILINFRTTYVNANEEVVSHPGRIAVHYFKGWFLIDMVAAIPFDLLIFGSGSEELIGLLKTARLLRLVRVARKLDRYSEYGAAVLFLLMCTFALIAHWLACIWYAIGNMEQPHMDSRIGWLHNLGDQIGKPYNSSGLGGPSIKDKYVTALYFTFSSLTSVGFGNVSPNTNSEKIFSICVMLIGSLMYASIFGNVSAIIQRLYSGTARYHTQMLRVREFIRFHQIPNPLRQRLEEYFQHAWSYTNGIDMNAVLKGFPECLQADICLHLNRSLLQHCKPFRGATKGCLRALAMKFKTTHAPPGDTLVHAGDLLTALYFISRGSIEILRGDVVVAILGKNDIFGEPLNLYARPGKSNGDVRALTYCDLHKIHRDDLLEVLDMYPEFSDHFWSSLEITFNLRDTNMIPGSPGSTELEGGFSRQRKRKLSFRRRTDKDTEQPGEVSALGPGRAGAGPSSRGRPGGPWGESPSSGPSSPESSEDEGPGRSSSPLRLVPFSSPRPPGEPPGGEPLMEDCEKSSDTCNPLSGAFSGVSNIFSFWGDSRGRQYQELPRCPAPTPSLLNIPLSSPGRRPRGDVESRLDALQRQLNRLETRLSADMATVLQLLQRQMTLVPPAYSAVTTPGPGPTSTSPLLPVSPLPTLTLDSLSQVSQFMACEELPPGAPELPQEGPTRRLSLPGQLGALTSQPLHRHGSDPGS

This experiment has as its target human ether-à-go-go-related gene (hERG) potassium channel (human, UniProt Q12809). The experiment is described as follows: primary screen, population patch clamp on CHO cells stably expressing hERG; higher = less effect of the substance.
`CCOc1ccc(CCNC(=O)CSc2cc(=O)n(C)c3ccc(Cl)cc23)cc1OCC`: the “hERG current change (%, negative = inhibition) at 10uM” value is -21.4%.

On to `CN1CCN(CCOc2ccc(Cc3ccccc3)cc2)CC1.Cl`, for which the “hERG current change (%, negative = inhibition) at 10uM” value is -23.4%.

On to `CCOC(=O)c1ccc(NC(=O)NCCc2cnc[nH]2)cc1`, for which the “hERG current change (%, negative = inhibition) at 10uM” value is recorded as 4.44%.

Turning to `O=C(NN1CCOCC1)c1cn(-c2ccccc2)nc1-c1cccs1`, the “hERG current change (%, negative = inhibition) at 10uM” value stood at -1.47%.

On to `Cc1ccccc1CC(=O)Nc1ccc2c(c1)CCC2`, for which the “hERG current change (%, negative = inhibition) at 10uM” value is 18.3%.

`CN(Cc1ccccc1)S(=O)(=O)c1ccc(Cl)c(C(=O)NCCc2ccccn2)c1`: the “hERG current change (%, negative = inhibition) at 10uM” value is on record as -61.8%.

On to `COC(=O)C1=CN(Cc2ccccc2)C=C(C(=O)OC)C1c1cc(F)ccc1F`, for which the “hERG current change (%, negative = inhibition) at 10uM” value stood at -12.6%.

With `Cn1c(SCC(=O)N2CCCc3ccccc32)nnc1-c1c[nH]c2ccccc12`, the “hERG current change (%, negative = inhibition) at 10uM” value is -10.2%.

On to `Cc1cc(C)c(NC(=O)c2cccc3c2C(=O)N(C2CCCCC2)C3)c(C)c1`, for which the “hERG current change (%, negative = inhibition) at 10uM” value worked out at -11%.

For the compound `CCOP(=O)(O)c1cccc(OCCOCCOc2cccc(P(=O)(O)OCC)c2)c1`, the “hERG current change (%, negative = inhibition) at 10uM” value is given as 4.45%.

As for `Cc1cccc(NC(=O)CC2NCCNC2=O)c1` (centres unmarked), the “hERG current change (%, negative = inhibition) at 10uM” value is 8.94%.

On to `COC(=O)c1sc(S(=O)(=O)Nc2ccc(Br)cc2)c(C(=O)OC)c1C`, for which the “hERG current change (%, negative = inhibition) at 10uM” value came out at 2.75%.

Regarding `CCOCC(=O)Nc1cc([N+](=O)[O-])ccc1C`, the “hERG current change (%, negative = inhibition) at 10uM” value is -2.36%.

`CCOc1cc(CNCCc2ccccc2F)ccc1OC.O=C(O)C(=O)O`: the “hERG current change (%, negative = inhibition) at 10uM” value came to -42.1%.

`COc1cccc(CC2(CO)CCN(S(=O)(=O)c3ccc(OC)cc3OC)CC2)c1`: the “hERG current change (%, negative = inhibition) at 10uM” value was -10.7%.

As for `CCOCCCNC(=O)Cc1ccc(OC)c(OC)c1`, the “hERG current change (%, negative = inhibition) at 10uM” value was 14.1%.

Turning to `CC(C)CCNC(=O)C1CCN(S(=O)(=O)c2ccc3c(c2)CC(C)N3C(=O)C2CCC2)CC1` (centres unmarked), the “hERG current change (%, negative = inhibition) at 10uM” value was -12.7%.

As to `COc1ccccc1OCC(=O)Nc1cccc(S(=O)(=O)NC2=NCCCCC2)c1`, the “hERG current change (%, negative = inhibition) at 10uM” value was -4.65%.

With `O=C(O)c1nccnc1C(=O)Nc1ccc(Oc2c(Cl)cccc2Cl)nc1`, the “hERG current change (%, negative = inhibition) at 10uM” value came to -26.1%.

With `CCCOC(=O)c1ccc(Cl)c(NC(=O)c2ccc(-c3ccccc3)cc2)c1`, the “hERG current change (%, negative = inhibition) at 10uM” value is -5.63%.

Regarding `Cc1ccc(-n2c3nc(=O)[nH]c(=O)c-3cc3cc([N+](=O)[O-])ccc32)cc1`, the “hERG current change (%, negative = inhibition) at 10uM” value is -57.6%.

With `COc1ccc(C(CNC(=O)c2cccc(S(=O)(=O)NCc3ccccc3)c2)N(C)C)cc1` (centres unmarked), the “hERG current change (%, negative = inhibition) at 10uM” value was -24.3%.

Turning to `COc1ccc(Cl)cc1N(CC(=O)NC1CC2CCC1C2)S(=O)(=O)c1ccccc1` (centres unmarked), the “hERG current change (%, negative = inhibition) at 10uM” value is reported as -31.5%.

Turning to `CC1=C[C@H](C)[C@H](c2c(F)cccc2Cl)CC1=O`, the “hERG current change (%, negative = inhibition) at 10uM” value is recorded as 6.22%.

For `C=CCNc1nc2c(c(=O)[nH]c(=O)n2C)n1CCCc1ccccc1`, the “hERG current change (%, negative = inhibition) at 10uM” value is given as -4.44%.

Consider `C=CCC1C=CCC(CC=C)N1C(=O)c1ccccc1[N+](=O)[O-]` (centres unmarked), for which the “hERG current change (%, negative = inhibition) at 10uM” value was -3.17%.

As for `COc1ccc(Nc2c3ccccc3nc3ccccc23)cc1`, the “hERG current change (%, negative = inhibition) at 10uM” value was -69.6%.

For `Cc1cc(C(=O)Nc2cccnc2)on1`, the “hERG current change (%, negative = inhibition) at 10uM” value is reported as -3.6%.

For the compound `CCn1cnc2cc(NCc3ccc(Br)cc3)ccc21`, the “hERG current change (%, negative = inhibition) at 10uM” value was -61.3%.

Consider `CCOC(=O)c1c(-c2ccccc2)nc2ccc(Cl)cn12`, for which the “hERG current change (%, negative = inhibition) at 10uM” value was 30%.

Turning to `Cc1c(N=Cc2c(O)n(Cc3ccc(F)cc3)c(=O)[nH]c2=O)c(=O)n(-c2ccccc2)n1C`, the “hERG current change (%, negative = inhibition) at 10uM” value was determined as -26%.

For the compound `CCn1c(SCc2nc3ccccc3s2)nnc1-c1cccs1`, the “hERG current change (%, negative = inhibition) at 10uM” value is -60%.

`CCOc1ccc(NS(=O)(=O)c2ccc(C(=O)NC3CCN(Cc4ccccc4)CC3)cc2)cc1`: the “hERG current change (%, negative = inhibition) at 10uM” value is recorded as 3.07%.

Regarding `CCN1CCN(Cc2cc(Br)cc(Br)c2O)CC1`, the “hERG current change (%, negative = inhibition) at 10uM” value is listed as -50.6%.

Regarding `Nc1ccc2sc(N)nc2c1`, the “hERG current change (%, negative = inhibition) at 10uM” value is recorded as 12.2%.

Take `Cc1c(C(=O)NCC2COc3ccccc3O2)oc2ccc(S(=O)(=O)N3CC(C)CC(C)C3)cc12` (centres unmarked): the “hERG current change (%, negative = inhibition) at 10uM” value is on record as 12.4%.

For the compound `COc1cccc(/C=N/NC(=O)Cn2nc(C)c([N+](=O)[O-])c2C)c1O`, the “hERG current change (%, negative = inhibition) at 10uM” value is on record as -13.1%.

As for `COc1ccc2c(c1OC)C(=O)OC2c1c(O)n(C2CCCCC2)c(=O)[nH]c1=O` (centres unmarked), the “hERG current change (%, negative = inhibition) at 10uM” value was -68.8%.

Regarding `CCN(CC)c1ccc(S(=O)(=O)N2CCOCC2)cc1NC(=O)COC(=O)COc1ccccc1C`, the “hERG current change (%, negative = inhibition) at 10uM” value is reported as 12.7%.

As for `O=C(CCCCCl)Nc1c2c(nc3ccccc13)CCC2`, the “hERG current change (%, negative = inhibition) at 10uM” value is -23.6%.

As for `CC(=O)OC(C(=O)NC1CCCCC1)c1ccncc1` (centres unmarked), the “hERG current change (%, negative = inhibition) at 10uM” value was -11.7%.

For `Cc1cccc(C)c1NC(=O)CN(C)C(=O)c1ccccc1Sc1ccccc1C#N`, the “hERG current change (%, negative = inhibition) at 10uM” value is -4.76%.

As for `CCN1CCN(c2ccc(NC(=O)c3ccc(F)cc3)cc2Cl)CC1`, the “hERG current change (%, negative = inhibition) at 10uM” value is -75.6%.

Take `Cc1ccc(Oc2nnc(-c3ccccc3)c3ccccc23)cc1`: the “hERG current change (%, negative = inhibition) at 10uM” value stood at -2.98%.
